# Reference: article PMC8384837, “Expanding the binding specificity for RNA recognition by a PUF domain”
# Residue numbers refer to the chain shown, from its start.
# How the values were obtained:
# Test in all cases: yeast three-hybrid, YBZ-1, SC-Leu-His + 0.5 mM 3-AT, 4 days
# Details in all cases: tags: N-Gal4 AD-HA kept; label: inside an RPR1-promoter hybrid RNA with tandem MS2 sites; ssRNA
# [1] = biological target: PUM1 PUF domain R7-ISG (Homo sapiens, UniProt Q14671 828-1176, S1079I;N1080S;E1083G)
# In short: (§1)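 The interaction score is the logarithmic change in variant frequency from input to selection. It uses log2, with a pseudocount of 1 for absent variants, and frequencies came from PCR-amplified, Illumina-sequenced repeat regions. The libraries were Pumilio-1 PUF domains randomized at the three base-contacting residues per repeat, co-expressed with matching RNA elements in strain YBZ-1 (LexA–MS2 coat fusion, HIS3 reporter). Plating lasted four days on SC-Leu (input) or SC-Leu-His + 0.5 mM 3-AT (selection).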
# [2] = biological target: PUM1 PUF domain R7-RAR (Homo sapiens, UniProt Q14671 828-1176, S1079R;N1080A;E1083R)
# In short: as §1
# [3] = biological target: PUM1 PUF domain R4-WGM (Homo sapiens, UniProt Q14671 828-1176, N971W;H972G;Q975M)
# In short: as §1
# [4] = biological target: PUM1 PUF domain R4-WSH (Homo sapiens, UniProt Q14671 828-1176, N971W;H972S;Q975H)
# In short: as §1
# [5] = biological target: PUM1 PUF domain R4-TPN (Homo sapiens, UniProt Q14671 828-1176, N971T;H972P;Q975N)
# PUM1 PUF domain R4-TPN, sequence (Q14671 828-1176 N971T/H972P/Q975N): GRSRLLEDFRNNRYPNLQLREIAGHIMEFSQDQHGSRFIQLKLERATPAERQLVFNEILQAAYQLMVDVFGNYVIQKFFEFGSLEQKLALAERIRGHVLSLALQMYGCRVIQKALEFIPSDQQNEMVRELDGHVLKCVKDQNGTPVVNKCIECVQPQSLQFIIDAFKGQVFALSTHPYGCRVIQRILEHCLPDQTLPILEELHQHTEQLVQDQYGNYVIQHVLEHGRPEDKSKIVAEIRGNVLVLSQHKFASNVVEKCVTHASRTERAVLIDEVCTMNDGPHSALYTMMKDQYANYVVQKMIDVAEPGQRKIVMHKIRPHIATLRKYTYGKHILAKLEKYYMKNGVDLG
# In short: as §1
# [6] = biological target: PUM1 PUF domain R5-KRK (Homo sapiens, UniProt Q14671 828-1176, C1007K;Q1011K)
# In short: as §1
# [7] = biological target: PUM1 PUF domain R5-KVE (Homo sapiens, UniProt Q14671 828-1176, C1007K;R1008V;Q1011E)
# In short: as §1
# [8] = biological target: PUM1 PUF domain R5-RST (Homo sapiens, UniProt Q14671 828-1176, C1007R;R1008S;Q1011T)
# In short: as §1
# [9] = biological target: PUM1 PUF domain R4-VPC (Homo sapiens, UniProt Q14671 828-1176, N971V;H972P;Q975C)
# In short: as §1
# [10] = biological target: PUM1 PUF domain R3-PFV (Homo sapiens, UniProt Q14671 828-1176, C935P;R936F;Q939V)
# In short: as §1
# [11] = biological target: T1, PUM1 PUF domain R6-NWV (Homo sapiens, UniProt Q14671 828-1176, Y1044W;Q1047V)
# T1 sequence: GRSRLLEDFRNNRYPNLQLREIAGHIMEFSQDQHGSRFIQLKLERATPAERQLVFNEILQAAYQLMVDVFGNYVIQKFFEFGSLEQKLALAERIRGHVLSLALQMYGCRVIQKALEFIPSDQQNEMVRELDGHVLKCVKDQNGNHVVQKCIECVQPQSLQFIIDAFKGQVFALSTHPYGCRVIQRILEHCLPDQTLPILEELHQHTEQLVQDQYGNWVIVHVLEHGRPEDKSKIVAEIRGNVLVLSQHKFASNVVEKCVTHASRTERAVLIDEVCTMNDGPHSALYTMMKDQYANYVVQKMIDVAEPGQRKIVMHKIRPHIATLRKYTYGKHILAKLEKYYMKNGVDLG
# In short: as §1
# [12] = biological target: PUM1 PUF domain R2-RVT (Homo sapiens, UniProt Q14671 828-1176, N899R;Y900V;Q903T)
# In short: as §1
# [13] = biological target: PUM1 PUF domain R8-KFY (Homo sapiens, UniProt Q14671 828-1176, N1122K;Y1123F;Q1126Y)
# In short: as §1
# [14] = biological target: PUM1 PUF domain R3-SRF (Homo sapiens, UniProt Q14671 828-1176, C935S;Q939F)
# In short: as §1
# [15] = biological target: PUM1 PUF domain R3-FYS (Homo sapiens, UniProt Q14671 828-1176, C935F;R936Y;Q939S)
# In short: as §1
# [16] = biological target: PUM1 PUF domain R2-NWP (Homo sapiens, UniProt Q14671 828-1176, Y900W;Q903P)
# In short: as §1
# [17] = biological target: T2, PUM1 PUF domain R6-IFQ (Homo sapiens, UniProt Q14671 828-1176, N1043I;Y1044F)
# T2 sequence: T1 sequence with N216I, W217F, V220Q
# In short: as §1
# [18] = biological target: PUM1 PUF domain R8-MHK (Homo sapiens, UniProt Q14671 828-1176, N1122M;Y1123H;Q1126K)
# In short: as §1
# [19] = biological target: PUM1 PUF domain R1-TRR (Homo sapiens, UniProt Q14671 828-1176, S863T;Q867R)
# In short: as §1
# [20] = biological target: PUM1 PUF domain R5-DWW (Homo sapiens, UniProt Q14671 828-1176, C1007D;R1008W;Q1011W)
# In short: as §1
sequence,measurement,setting,value
GGCUAGAACUAGUGGAUCCCCCGGCGCCCGGCGGCUCGAGCCCGGGUAAGUUUAAAUAGUCUGCAUGCCGCCGGGCGCCAUGCCUGCAGGUCGACUCUAGAAAACAUG,binding signal,[1],5.55 log2 enrichment (interaction score)
same,binding signal,[2],4.56 log2 enrichment (interaction score)
GGCUAGAACUAGUGGAUCCCCCGGCGCCCGGCGGCUCGAGCCCGGGUAAGUGUAUAUAGUCUGCAUGCCGCCGGGCGCCAUGCCUGCAGGUCGACUCUAGAAAACAUG,binding signal,[3],2.85 log2 enrichment (interaction score)
same,binding signal,[4],4.36 log2 enrichment (interaction score)
same,binding signal,[5],3.42 log2 enrichment (interaction score)
GGCUAGAACUAGUGGAUCCCCCGGCGCCCGGCGGCUCGAGCCCGGGUAAGUGUCAAUAGUCUGCAUGCCGCCGGGCGCCAUGCCUGCAGGUCGACUCUAGAAAACAUG,binding signal,[6],3.89 log2 enrichment (interaction score)
same,binding signal,[7],2.24 log2 enrichment (interaction score)
same,binding signal,[8],2.91 log2 enrichment (interaction score)
GGCUAGAACUAGUGGAUCCCCCGGCGCCCGGCGGCUCGAGCCCGGGUAAGUGUACAUAGUCUGCAUGCCGCCGGGCGCCAUGCCUGCAGGUCGACUCUAGAAAACAUG,binding signal,[9],3.7 log2 enrichment (interaction score)
same,binding signal,[5],4.27 log2 enrichment (interaction score)
GGCUAGAACUAGUGGAUCCCCCGGCGCCCGGCGGCUCGAGCCCGGGUAAGUCUAAAUAGUCUGCAUGCCGCCGGGCGCCAUGCCUGCAGGUCGACUCUAGAAAACAUG,binding signal,[2],1.83 log2 enrichment (interaction score)
GGCUAGAACUAGUGGAUCCCCCGGCGCCCGGCGGCUCGAGCCCGGGUAAGUGUAAUUAGUCUGCAUGCCGCCGGGCGCCAUGCCUGCAGGUCGACUCUAGAAAACAUG,binding signal,[10],2.52 log2 enrichment (interaction score)
GGCUAGAACUAGUGGAUCCCCCGGCGCCCGGCGGCUCGAGCCCGGGUAAGUGAAAAUAGUCUGCAUGCCGCCGGGCGCCAUGCCUGCAGGUCGACUCUAGAAAACAUG,binding signal,[11],3.35 log2 enrichment (interaction score)
GGCUAGAACUAGUGGAUCCCCCGGCGCCCGGCGGCUCGAGCCCGGGUAAGUGUAAAGAGUCUGCAUGCCGCCGGGCGCCAUGCCUGCAGGUCGACUCUAGAAAACAUG,binding signal,[12],2.17 log2 enrichment (interaction score)
GGCUAGAACUAGUGGAUCCCCCGGCGCCCGGCGGCUCGAGCCCGGGUAAGCGUAAAUAGUCUGCAUGCCGCCGGGCGCCAUGCCUGCAGGUCGACUCUAGAAAACAUG,binding signal,[13],2.74 log2 enrichment (interaction score)
GGCUAGAACUAGUGGAUCCCCCGGCGCCCGGCGGCUCGAGCCCGGGUAAGUGUAAAUAGUCUGCAUGCCGCCGGGCGCCAUGCCUGCAGGUCGACUCUAGAAAACAUG,binding signal,[10],3.44 log2 enrichment (interaction score)
same,binding signal,[14],2.58 log2 enrichment (interaction score)
same,binding signal,[15],3.03 log2 enrichment (interaction score)
same,binding signal,[9],2.65 log2 enrichment (interaction score)
same,binding signal,[16],4.83 log2 enrichment (interaction score)
same,binding signal,[13],2.5 log2 enrichment (interaction score)
same,binding signal,[4],1.11 log2 enrichment (interaction score)
same,binding signal,[17],3.62 log2 enrichment (interaction score)
same,binding signal,[5],5.21 log2 enrichment (interaction score)
same,binding signal,[18],2.63 log2 enrichment (interaction score)
GGCUAGAACUAGUGGAUCCCCCGGCGCCCGGCGGCUCGAGCCCGGGUAAGUGUAAAUCGUCUGCAUGCCGCCGGGCGCCAUGCCUGCAGGUCGACUCUAGAAAACAUG,binding signal,[19],4.23 log2 enrichment (interaction score)
GGCUAGAACUAGUGGAUCCCCCGGCGCCCGGCGGCUCGAGCCCGGGUAAGUGUUAAUAGUCUGCAUGCCGCCGGGCGCCAUGCCUGCAGGUCGACUCUAGAAAACAUG,binding signal,[6],2.98 log2 enrichment (interaction score)
GGCUAGAACUAGUGGAUCCCCCGGCGCCCGGCGGCUCGAGCCCGGGUAAGUGUGAAUAGUCUGCAUGCCGCCGGGCGCCAUGCCUGCAGGUCGACUCUAGAAAACAUG,binding signal,[20],5.08 log2 enrichment (interaction score)
GGCUAGAACUAGUGGAUCCCCCGGCGCCCGGCGGCUCGAGCCCGGGUAAGUGUAAAUUGUCUGCAUGCCGCCGGGCGCCAUGCCUGCAGGUCGACUCUAGAAAACAUG,binding signal,[19],3.12 log2 enrichment (interaction score)
